Assay results: PubChem BioAssay (NCATS)
Where “and” joins values, the source holds several entries; their conditions need not be identical. Equal values may be shown once. Inconclusive results are not listed. Calls of active or inactive are those of the source. Calls come from the whole dose curve; as a rule, active = well fitted curve in the direction sought with a large enough effect; inconclusive = small, poorly fitted or top-dose-only effect, or another doubt; inactive = no such curve, though single readings can be large; an effect the other way counts as inactive or inconclusive.

Tests used:
HEK293 = assay: Cytotoxic Profiling of Annotated Libraries Using Quantitative High-Throughput Screening (AID 1296008); settings: Five cell lines viability, CellTiter-Glo ATP luminescence, 48-72 h; max response: active compounds read low; note: nearly all actives have a fitted effect of over 60% in size
Outline: (§1)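 Cytotoxicity was measured as CellTiter-Glo ATP luminescence, read after 10 min at room temperature. Compound treatment of the cells lasted 48 or 72 hr at 37 degrees Celsius in a qHTS format.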

HaCat [1] = assay: as above; settings: Five cell lines viability, CellTiter-Glo ATP luminescence, 48-72 h; max response: active compounds read low
Outline: as §1

KB-3-1 = assay: as above; settings: Five cell lines viability, CellTiter-Glo ATP luminescence, 48-72 h; max response: active compounds read low
Outline: as §1

NIH3T3 [2] = assay: as above; settings: Five cell lines viability, CellTiter-Glo ATP luminescence, 48-72 h; max response: active compounds read low
Outline: as §1

HACAT [3] = assay: qHTS assay to identify novel small-molecules to repurpose for Merkel cell carcinoma treatment (AID 1296009); settings: MCC and control cell lines, CellTiter-Glo viability, 72 h; series mostly up to 44.8 µM; note: nearly all actives have a fitted effect of over 60% in size
Outline: (§2)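 After compound transfer in DMSO, plates were kept 72 hr at 37 degree celsius. Luminescent ATP signal from CellTiter-Glo served as viability measure, normalized against DMSO and no-cell controls.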

MCC-13 = assay: as above; settings: MCC and control cell lines, CellTiter-Glo viability, 72 h; series mostly up to 46 µM
Outline: as §2

MCC-26 = assay: as above; settings: MCC and control cell lines, CellTiter-Glo viability, 72 h; series mostly up to 46 µM
Outline: as §2

MKL-1 = assay: as above; settings: MCC and control cell lines, CellTiter-Glo viability, 72 h; series mostly up to 46 µM
Outline: as §2

MKL-2 = assay: as above; settings: MCC and control cell lines, CellTiter-Glo viability, 72 h; series mostly up to 46 µM
Outline: as §2

NIH3T3 [4] = assay: as above; settings: MCC and control cell lines, CellTiter-Glo viability, 72 h; at 44.8 µM (top of the series) unless noted
Outline: as §2

UISO = assay: as above; settings: MCC and control cell lines, CellTiter-Glo viability, 72 h; series mostly up to 46 µM
Outline: as §2

WaGa = assay: as above; settings: MCC and control cell lines, CellTiter-Glo viability, 72 h; series mostly up to 46 µM
Outline: as §2

C33A = assay: Primary qHTS to identify gynecologic anti-cancer compounds using libraries of approved drugs and bioactive compounds (AID 1345084); settings: Gynecologic cancer cell panel viability, ATPlite luminescence, 48 h; series mostly up to 57.5 µM; note: nearly all actives have a fitted effect of over 55% in size
Outline: (§3)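 Cells, 1,000 per well, plated 16 h, then exposed 48 h at 37 C to compounds. Viability by ATPlite luminescence after 15 min at room temperature.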

CASKI = assay: as above; settings: Gynecologic cancer cell panel viability, ATPlite luminescence, 48 h; series mostly up to 57.5 µM
Outline: as §3

Es-2 = assay: as above; settings: Gynecologic cancer cell panel viability, ATPlite luminescence, 48 h; series mostly up to 57.5 µM
Outline: as §3

HeLa = assay: as above; settings: Gynecologic cancer cell panel viability, ATPlite luminescence, 48 h; series mostly up to 57.5 µM
Outline: as §3

Hek293T = assay: as above; settings: Gynecologic cancer cell panel viability, ATPlite luminescence, 48 h, control line for the selectivity index; series mostly up to 57.5 µM
Outline: as §3

JEG-3 = assay: as above; settings: Gynecologic cancer cell panel viability, ATPlite luminescence, 48 h; series mostly up to 57.5 µM
Outline: as §3

CAOV3 = assay: as above; settings: Gynecologic cancer cell panel viability, ATPlite luminescence, 48 h; series mostly up to 57.5 µM
Outline: as §3
% is set by controls: 0 for no effect and ±100 for the full control effect; potency is the fitted concentration of half-maximal effect.

COc1cc(C(C)C)c2c(c1)S(=O)(=O)N(COc1cc(=O)n3cccc(OCCN4CCCCC4)c3n1)C2=O
inactive: max response (HEK293) -21.7% | outcome (HaCat [1]) | outcome (KB-3-1) | outcome (NIH3T3 [2]) | Potency (HACAT [3]) | Potency (MCC-13) | Potency (MCC-26) | Potency (MKL-1) | Potency (MKL-2) | outcome (NIH3T3 [4]) | Potency (UISO) | Potency (WaGa)

CN(C)Cc1c(C(=O)NCCOc2ccc(C(=O)NO)cc2)oc2ccccc12
active: Potency (HEK293) 1.87 µM and 1.16 µM | Potency (HaCat [1]) 4.11 µM | Potency (KB-3-1) 1.48 µM and 1.3 µM | Potency (NIH3T3 [2]) 3.72 µM and 3.26 µM | Potency (MCC-13) 8.33 µM | Potency (MCC-26) 7.43 µM | Potency (MKL-2) 0.662 µM | Potency (WaGa) 0.332 µM | Potency (C33A) 4.47 µM | Potency (CASKI) 3.98 µM | Potency (Es-2) 5.01 µM | Potency (HeLa) 2.82 µM | Potency (Hek293T) 2.82 µM | Potency (JEG-3) 3.55 µM

COc1ccc(C=Cc2cc(OC)c(OC)c(OC)c2)cc1O
active: Potency (KB-3-1) 1 nM
inactive: max response (HEK293) -79.1% | max response (HaCat [1]) -0.114% | max response (NIH3T3 [2]) -49.1% | Potency (MCC-13) | Potency (MKL-2) | Potency (WaGa)

COc1cc2c(Oc3ccc(NC(=O)C4(C(=O)Nc5ccc(F)cc5)CC4)cc3F)ccnc2cc1OCCCN1CCOCC1
active: Potency (HEK293) 8.33 µM and 18.4 µM | Potency (HaCat [1]) 4.18 µM and 6.51 µM | Potency (KB-3-1) 1.32 µM and 2.91 µM | Potency (NIH3T3 [2]) 526 nM and 731 nM | Potency (MCC-13) 14.8 µM | Potency (MCC-26) 4.69 µM | Potency (MKL-1) 4.69 µM | Potency (UISO) 6.62 µM | Potency (Es-2) 25.1 µM | Potency (HeLa) 6.31 µM | Potency (Hek293T) 7.94 µM
inactive: Potency (JEG-3)

CNC(=O)c1nn(C)c2c1C(C)(C)Cc1cnc(Nc3ccc(N4CCN(C)CC4)cc3)nc1-2
active: Potency (HEK293) 1.16 µM | Potency (HaCat [1]) 1.66 µM and 2.06 µM | Potency (KB-3-1) 3.32 µM and 2.31 µM | Potency (NIH3T3 [2]) 1.3 µM | Potency (MCC-13) 5.9 µM | Potency (MKL-1) 4.69 µM | Potency (MKL-2) 5.26 µM | Potency (UISO) 0.235 µM | Potency (WaGa) 5.9 µM | Potency (C33A) 0.631 µM | Potency (CASKI) 15.8 µM | Potency (HeLa) 2.82 µM | Potency (Hek293T) 7.94 µM | Potency (JEG-3) 11.2 µM

Nc1ncnc2c1c(-c1cnc3[nH]ccc3c1)nn2C1CCCC1
active: Potency (HEK293) 1.48 µM and 2.59 µM | Potency (HaCat [1]) 2.64 µM and 1.84 µM | Potency (KB-3-1) 1.66 µM and 4.61 µM | Potency (NIH3T3 [2]) 83.3 nM and 517 nM | Potency (MCC-13) 4.18 µM | Potency (MCC-26) 10.5 µM | Potency (UISO) 4.69 µM | Potency (CASKI) 11.2 µM | Potency (Es-2) 10 µM | Potency (HeLa) 10 µM | Potency (Hek293T) 7.94 µM

C#Cc1cccc(Nc2ncnc3cc(OC)c(OCCCCCCC(=O)NO)cc23)c1
active: Potency (HEK293) 1.05 µM and 4.61 µM | Potency (HaCat [1]) 2.64 µM and 6.51 µM | Potency (KB-3-1) 1.48 µM and 4.11 µM | Potency (NIH3T3 [2]) 13.2 µM | Potency (MCC-13) 16.6 µM | Potency (MKL-1) 0.935 µM | Potency (MKL-2) 0.105 µM | Potency (UISO) 2.09 µM | Potency (WaGa) 0.105 µM | Potency (C33A) 3.55 µM | Potency (CAOV3) 7.94 µM | Potency (CASKI) 6.31 µM | Potency (Es-2) 10 µM | Potency (HeLa) 6.31 µM | Potency (JEG-3) 10 µM

O=C(C=Cc1cccnc1)NCCCCC1CCN(C(=O)c2ccccc2)CC1
active: Potency (HEK293) 0.0074 µM | Potency (HaCat [1]) 0.372 µM | Potency (KB-3-1) 13.2 nM | Potency (NIH3T3 [2]) 0.0372 µM | Potency (MCC-13) 0.0526 µM | Potency (MKL-2) 0.0209 µM | Potency (UISO) 0.0209 µM | Potency (WaGa) 0.0166 µM

COC(=O)Nc1ccc(-c2nc(N3CCOCC3)c3cnn(C4CCN(Cc5cccnc5)CC4)c3n2)cc1
active: Potency (HEK293) 66.2 nM and 1.46 µM | Potency (HaCat [1]) 13.2 µM | Potency (KB-3-1) 132 nM and 1.64 µM | Potency (NIH3T3 [2]) 83.3 nM and 920 nM | Potency (MCC-13) 14.8 µM | Potency (MCC-26) 8.33 µM | Potency (UISO) 1.87 µM | Potency (CAOV3) 8.91 µM | Potency (Es-2) 4.47 µM | Potency (HeLa) 25.1 µM | Potency (Hek293T) 2.24 µM

NC(=O)Nc1cc(-c2cccc(F)c2)sc1C(=O)N[C@H]1CCCNC1
active: Potency (HEK293) 148 nM and 231 nM | Potency (HaCat [1]) 8.33 µM and 1.3 µM | Potency (KB-3-1) 2.09 µM and 1.03 µM | Potency (NIH3T3 [2]) 418 nM and 291 nM | Potency (MCC-13) 14.8 µM | Potency (MKL-1) 3.32 µM | Potency (UISO) 4.18 µM | Potency (WaGa) 5.26 µM | Potency (C33A) 1.12 µM | Potency (CAOV3) 1.58 µM | Potency (CASKI) 1.78 µM | Potency (Es-2) 0.631 µM | Potency (HeLa) 1.78 µM | Potency (Hek293T) 1 µM

CC(=O)c1c(C)c2cnc(Nc3ccc(N4CCNCC4)cn3)nc2n(C2CCCC2)c1=O
inactive: max response (HEK293) -2.77% | max response (HaCat [1]) 1.14% | max response (KB-3-1) -7.2% | max response (NIH3T3 [2]) 3.53% | Potency (MCC-13) | Potency (MCC-26) | Potency (WaGa) | activity change, negative = cytotoxicity (C33A) 9.39% [at 6.55 µM] | activity change, negative = cytotoxicity (CAOV3) 11.3% [at 6.55 µM] | activity change, negative = cytotoxicity (CASKI) 12% [at 6.55 µM] | activity change, negative = cytotoxicity (Es-2) 0.0946% [at 6.55 µM] | activity change, negative = cytotoxicity (HeLa) -1.33% [at 6.55 µM] | activity change, negative = cytotoxicity (Hek293T) 25.4% [at 6.55 µM] | activity change, negative = cytotoxicity (JEG-3) -5.97% [at 6.55 µM]

C[C@@H](Oc1cc(-c2cnn(C3CCNCC3)c2)cnc1N)c1c(Cl)ccc(F)c1Cl
active: Potency (HEK293) 4.18 µM and 4.11 µM and 5.8 µM | Potency (HaCat [1]) 13 µM and 10.3 µM | Potency (KB-3-1) 6510 nM | Potency (NIH3T3 [2]) 3.72 µM and 2.91 µM and 5.17 µM | Potency (MKL-1) 13.2 µM | Potency (UISO) 14.8 µM | Potency (WaGa) 23.5 µM | Potency (C33A) 20 µM | Potency (CAOV3) 11.2 µM and 12.6 µM | Potency (CASKI) 14.1 µM | Potency (HeLa) 3.55 µM and 14.1 µM | Potency (Hek293T) 25.1 µM | Potency (JEG-3) 28.2 µM
inactive: Potency (MCC-13)
